# According to the supplement of paper PMC6555819:
# Tests used:
# Assay in all cases: PBM binding z-score (relative to random genomic background probes); higher = stronger binding; sequences stand for … in GC…GCGATTGACAGCGTAGAATGAAGG
# [1] = test system: FXR:RXRa (NR concentration 270 nM, RXRa partner concentration 90 nM)
# How it was run: (§1)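 Binding buffer was PBS pH 7.4 with 2% milk, 0.02% Triton X-100, 1 mM DTT, 0.2 mg/mL BSA and 0.4 mg/ml salmon testes DNA. In it, ligand-free nuclear receptor dimers were incubated 1 h on custom Agilent 4×180K protein-binding microarrays carrying double-stranded probes. Antibodies against each partner (one per run) detected binding, and z-scores were calculated against random background probes after regression normalization of scanned fluorescence.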
# [2] = test system: LXRa:RXRa (NR concentration 270 nM, RXRa partner concentration 90 nM)
# How it was run: as §1
# [3] = test system: LXRa homodimer (NR concentration 270 nM)
# How it was run: as §1
# [4] = test system: LXRb:RXRa (NR concentration 270 nM, RXRa partner concentration 90 nM)
# How it was run: as §1
# [5] = test system: LXRb homodimer (NR concentration 270 nM)
# How it was run: as §1
# [6] = test system: PPARa:RXRa (NR concentration 270 nM, RXRa partner concentration 90 nM)
# How it was run: as §1
# [7] = test system: PPARg:RXRa (NR concentration 180 nM, RXRa partner concentration 90 nM)
# How it was run: as §1
# [8] = test system: PPARg:RXRa 270nM:90nM, anti-RXR (NR concentration 270 nM, RXRa partner concentration 90 nM)
# How it was run: as §1
# [9] = test system: PPARg:RXRa 30nM:10nM, anti-RXR (NR concentration 30 nM, RXRa partner concentration 10 nM)
# How it was run: as §1
# [10] = test system: PPARg:RXRa 90nM:30nM, anti-RXR (NR concentration 90 nM, RXRa partner concentration 30 nM)
# How it was run: as §1
# [11] = test system: PPARg:RXRa DBDmut IVT, anti-RXR (DBD mutation: RXRa K156A/R161A, NR concentration 270 nM, RXRa partner concentration 90 nM)
# How it was run: as §1
# [12] = test system: PPARg:RXRa IVT, anti-PPARg (NR concentration 270 nM, RXRa partner concentration 90 nM)
# How it was run: as §1
# [13] = test system: PPARg DBDmut:RXRa IVT, anti-PPARg (DBD mutation: PPARg1 K132A/R137A, NR concentration 270 nM, RXRa partner concentration 90 nM)
# How it was run: as §1
# [14] = test system: PPARg DBDmut IVT, anti-PPARg (DBD mutation: PPARg1 K132A/R137A, NR concentration 270 nM)
# How it was run: as §1
# [15] = test system: PPARg homodimer (NR concentration 180 nM)
# How it was run: as §1
# [16] = test system: PXR:RXRa (NR concentration 270 nM, RXRa partner concentration 90 nM)
# How it was run: as §1
# [17] = test system: PXR homodimer (NR concentration 270 nM)
# How it was run: as §1
# [18] = test system: RARa:RXR (NR concentration 270 nM, RXRa partner concentration 90 nM)
# How it was run: as §1
# [19] = test system: RARa homodimer (NR concentration 270 nM)
# How it was run: as §1
# [20] = test system: RARb:RXRa (NR concentration 270 nM, RXRa partner concentration 90 nM)
# How it was run: as §1
Sequence,PBM binding z-score [1],PBM binding z-score [2],PBM binding z-score [3],PBM binding z-score [4],PBM binding z-score [5],PBM binding z-score [6],PBM binding z-score [7],PBM binding z-score [8],PBM binding z-score [9],PBM binding z-score [10],PBM binding z-score [11],PBM binding z-score [12],PBM binding z-score [13],PBM binding z-score [14],PBM binding z-score [15],PBM binding z-score [16],PBM binding z-score [17],PBM binding z-score [18],PBM binding z-score [19],PBM binding z-score [20]
ACATGTAGGTTACATCCGGGTCATTCAGGCTATG,2.53,4.55,1.49,3.15,1.14,4.15,4.27,3.99,1.47,2.91,6.27,6.09,4.52,4.01,3.27,3.95,2.86,3.98,0.622,2.43
CCGACTGGGGCATAAGGTTAACATAAGCCAGCCC,0.54,1.08,-0.335,0.945,-1.21,2.22,2.6,3.42,1.27,2.84,3.23,3.36,-0.239,-1.26,0.548,0.636,-0.242,1.51,-0.431,1.88
CGTCCAAGGTCAATGATAGGTCAGTGAAAGCATT,6.83,6,2.8,4.83,0.895,5.41,3.87,4.8,1.74,3.35,3.37,3.61,0.384,-0.272,6.66,5.17,1.58,6.7,1.7,5.31
CAAACTAGGTCACCGGAAGGTCAAAGACCGCATG,5.97,5.91,4.14,4.91,1.03,6.19,9.78,7.64,5.86,7.65,8.27,8.78,2.33,1.54,7.7,5.6,1.46,7.13,2.64,5.2
ACTCGGAGTACAAAGGTCAGAGCTACGCCAGTGA,4.23,4.12,1.57,3.56,0.437,5.17,8.46,7.54,7.42,8.33,0.771,3.83,-0.013,0.136,3.32,4.1,0.393,4.96,2.36,4.39
CTCGAAAGTTCGGTTGAGGTGAGTATACGGATAA,0.279,0.2,-0.166,0.297,-0.341,0.506,-0.114,0.109,-0.0109,0.125,-0.462,0.288,-0.142,0.0612,0.083,1.14,0.236,1.8,-0.11,1.55
ACTATTAGTTGACCTAGGGCAACCGATACGACGC,1.76,2.47,2.09,2.31,1.09,2.52,1.71,1.48,0.386,0.958,1.31,2.56,0.917,1.25,1.64,2.05,0.901,2.79,0.637,2.18
GCTATTAGTTGAAAGGGCAACTGAATGATTCTCG,0.614,0.896,0.18,1.1,0.073,2.51,2.65,4.03,2.6,4.54,0.54,1.04,0.18,0.595,1.34,0.933,0.252,1.68,0.584,2.1
CCTTACGGGTCGCGAGGTTATAGCACGACGAGCG,2.87,1.99,-0.147,1.82,-0.455,3.61,1.91,2.15,0.056,0.872,0.357,1.14,-0.25,-0.857,1.41,2.63,-0.189,3.62,-0.132,2.23
TCTATTTGGTCAAAGGTCACACACTCGAAATGCG,6.32,5.68,4.22,5.83,3.24,6.7,10.6,9.27,9.35,10.1,3.39,6.25,3.22,2.73,5.3,5.91,1.76,7.03,3.85,5.42
TCGAGTAGGTGACCAATGGGGCATTCAGCTTTCT,-0.0525,-0.335,-0.709,-0.15,-1.02,0.875,0.524,1.12,1.01,0.794,4.22,3.6,-0.451,-1.19,-0.701,-0.233,-1.05,-0.0879,-1.72,0.567
TTACCAAGGTGAAAGGTAGTTGATGCACGCCTTG,0.796,0.851,-0.137,0.456,-0.64,2.7,3.76,4.56,2.81,4.51,2.96,3.26,0.619,0.152,0.643,0.603,-0.0575,1.41,0.138,1.56
ACTATTAGTTGAGACGAGGTCAACCGATAGGTTG,3.42,3.7,2.01,3.53,0.73,4.15,1.97,2.35,0.821,1.85,0.226,2.11,0.554,1.21,2.65,5.3,2.57,4.97,1.07,3.52
CATACAGGGTCAGCTAGGCCAAAGTAGGGACGGC,4.83,3.04,0.0314,2.39,0.557,4.4,3.32,3.26,0.781,1.85,0.935,2.57,0.812,0.367,1.48,2.55,0.23,3.25,0.847,4.14
CAAGACAGGTGAAAGGTAACTCAGTCTGGTACGC,1.04,1.14,-0.209,0.929,0.289,3.73,5.4,5.94,4.14,6.08,1.61,2.88,0.223,0.183,0.995,1.09,0.0379,1.92,0.108,1.57
GATACAGGCTCAGCTAGAGGCCAGAGTATGGAAA,-0.845,-1.13,-0.652,-1.25,-1.62,-1.21,0.137,-0.746,-0.505,-0.667,-1.07,-0.379,-0.391,-1.01,-0.531,-0.951,-0.872,-0.733,-0.86,-0.294
TCATATAGGTAATACAGGTGAGAGTCGGCATCTA,0.19,0.512,0.274,0.54,0.184,1.63,1.39,2.16,3.62,2.77,3.93,3.29,1.38,1.56,0.749,0.46,0.623,0.533,1.42,0.457
GCGACTGGGGCATCAGCAGGTTACCATGACTTAA,-0.337,-0.256,-0.454,0.309,-1.08,0.903,0.918,0.462,-0.743,-0.0721,3.94,2.97,-0.844,-0.497,-0.0201,-0.489,-0.454,-0.00016,-0.803,0.805
ACAGTCAGGTGAGTGAAGGTAACTCAGCTGGACG,0.264,0.217,-0.578,-0.682,-0.538,-0.317,0.268,0.101,-0.17,-0.277,0.794,0.82,-0.123,-0.515,-0.608,-0.47,-0.728,-0.00233,0.0121,0.775
ACTATTAGTTGAGACGAGGGTAACCGATAGGTTG,0.247,0.035,-0.0924,-0.182,0.187,-0.0411,0.515,0.0504,0.213,0.176,0.111,0.339,0.757,0.539,0.211,0.245,0.43,0.64,0.125,0.342
CAAACTAGGTCTAGAGGTCAAAGTCCGCTTCCCG,4.99,5.78,5.83,4.86,1.55,5.14,5.12,5.9,4.3,5.99,3.11,4.41,0.248,0.06,3.03,5.4,2.48,5.69,0.52,3.96
GCTGCTAGGTCAGGTTGGTCAGCTCACGGGTACG,1.27,0.883,-0.243,0.696,-0.186,1.57,0.553,0.724,-0.171,0.333,3.01,2.19,-0.391,-0.956,0.943,0.37,0.00075,0.901,0.262,3.26
CGAACTAGGTCATCCAGGACAGTGCATACATTGA,4.36,2.32,0.87,2.15,0.0357,4.85,7.67,6.47,3.97,5.85,8.26,8.19,1.89,1.6,1.98,2.11,1.49,2.35,0.873,3.91
ACTCGAAGGACAAAGGTCAGAGCTACGCCAGTGA,4.03,3.98,1.41,3.57,0.35,4.95,6.73,6.23,5.02,6.39,0.648,3.42,-0.0022,-0.263,2.57,3.58,0.743,4.28,0.861,4.7
TCATATAGGTAAATGCTAGGTGAACGTCCGATCT,0.421,0.682,0.358,0.608,-0.229,1.36,1.09,2.06,3.51,2.65,4.03,2.94,0.935,1.01,0.675,0.493,0.0506,0.769,0.634,0.536
CCTACTGGGGCAAAAAGGTCATTGATGCCGATAA,3.82,4.34,2.86,3.92,0.284,4.96,4.68,5.28,2.57,4.43,4.52,5.48,0.778,1.73,5.37,5.17,5.54,5.35,2.82,4.08
CGAACTAGGTCATCCACGACAGTGAATACATTGA,4.92,2.48,0.634,2.23,0.18,4.92,8.03,6.61,4.01,5.93,7.98,8.15,5.88,5.31,2.72,1.59,0.311,2.59,0.664,3.87
TAGCCTAGGTCATTCAGGGGCCAGTATTGAAAGC,4.17,3.5,0.907,3.03,0.763,3.43,1.63,2.22,0.291,1.32,1.67,2.66,-0.277,-0.0243,2.68,2.72,-0.361,3.99,-0.562,3.8
TCTGCTAGGACAACGATGGTCAGCTAATCTGCTA,-0.541,-0.708,-0.957,-0.773,-0.823,-0.569,-0.0545,0.0795,0.983,0.581,0.636,-0.317,-0.808,-0.587,-1.47,-0.66,-1.33,-0.497,-0.832,0.175
